# Assay results reported in ChEMBL document CHEMBL2218924, “A broad activity screen in support of a chemogenomic map for kinase signalling research and drug discovery” (Biochem J, 2013).
# Tests used:
# [1] = target: Insulin receptor (Homo sapiens) (UniProt P06213); details: at 10 µM
# [2] = target: Insulin receptor (Homo sapiens) (UniProt P06213); details: at 1 µM
# [3] = target: Insulin receptor (Homo sapiens) (UniProt P06213); details: at 10 µM; remark: listed apart in the source
# [4] = target: Interleukin-1 receptor-associated kinase 1 (Homo sapiens) (UniProt P51617); details: at 1 µM
# [5] = target: Interleukin-1 receptor-associated kinase 1 (Homo sapiens) (UniProt P51617); details: at 10 µM
# [6] = target: T1, Interleukin-1 receptor-associated kinase 4 (Homo sapiens) (UniProt Q9NWZ3); details: at 1 µM
# T1 sequence (whole entry): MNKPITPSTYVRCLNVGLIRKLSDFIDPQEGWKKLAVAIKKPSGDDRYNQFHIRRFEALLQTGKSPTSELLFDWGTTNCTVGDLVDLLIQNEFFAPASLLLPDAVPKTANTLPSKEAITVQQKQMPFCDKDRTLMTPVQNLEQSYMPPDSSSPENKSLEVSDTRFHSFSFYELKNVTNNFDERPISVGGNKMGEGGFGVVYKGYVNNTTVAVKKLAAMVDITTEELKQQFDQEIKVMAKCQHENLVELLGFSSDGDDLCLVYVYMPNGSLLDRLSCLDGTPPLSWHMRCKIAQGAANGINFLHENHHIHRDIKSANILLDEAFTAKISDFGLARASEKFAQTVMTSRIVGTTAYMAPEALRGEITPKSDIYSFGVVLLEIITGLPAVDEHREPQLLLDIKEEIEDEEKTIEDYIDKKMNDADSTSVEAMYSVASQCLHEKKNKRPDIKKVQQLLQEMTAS
# [7] = target: T1, Interleukin-1 receptor-associated kinase 4 (Homo sapiens); details: at 10 µM
# [8] = target: Insulin receptor-related protein (Homo sapiens) (UniProt P14616); details: at 1 µM
# [9] = target: Insulin receptor-related protein (Homo sapiens) (UniProt P14616); details: at 10 µM
# [10] = target: T2, Tyrosine-protein kinase ITK/TSK (Homo sapiens) (UniProt Q08881); details: at 1 µM
# T2 sequence (whole entry): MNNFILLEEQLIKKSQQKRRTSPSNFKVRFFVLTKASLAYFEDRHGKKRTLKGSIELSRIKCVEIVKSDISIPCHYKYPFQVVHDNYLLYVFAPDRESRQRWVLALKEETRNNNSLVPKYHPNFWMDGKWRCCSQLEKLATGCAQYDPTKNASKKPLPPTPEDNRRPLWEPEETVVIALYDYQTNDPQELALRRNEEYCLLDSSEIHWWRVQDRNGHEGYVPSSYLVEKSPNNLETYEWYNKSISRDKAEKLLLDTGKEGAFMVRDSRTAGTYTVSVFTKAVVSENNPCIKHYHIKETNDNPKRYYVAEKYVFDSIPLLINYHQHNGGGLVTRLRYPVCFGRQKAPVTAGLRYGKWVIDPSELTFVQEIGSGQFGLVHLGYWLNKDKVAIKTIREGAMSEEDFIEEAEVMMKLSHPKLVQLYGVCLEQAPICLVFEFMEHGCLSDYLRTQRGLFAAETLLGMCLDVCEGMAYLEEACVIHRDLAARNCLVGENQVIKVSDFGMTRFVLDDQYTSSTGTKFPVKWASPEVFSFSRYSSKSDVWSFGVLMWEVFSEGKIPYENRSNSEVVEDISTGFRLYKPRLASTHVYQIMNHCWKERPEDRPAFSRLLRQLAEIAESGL
# [11] = target: T2, Tyrosine-protein kinase ITK/TSK (Homo sapiens); details: at 10 µM
# [12] = target: Tyrosine-protein kinase JAK2 (Homo sapiens) (UniProt O60674); details: at 1 µM
# [13] = target: Tyrosine-protein kinase JAK2 (Homo sapiens) (UniProt O60674); details: at 10 µM
# [14] = target: T3, Tyrosine-protein kinase JAK3 (Homo sapiens) (UniProt P52333); details: at 1 µM
# T3 sequence (whole entry): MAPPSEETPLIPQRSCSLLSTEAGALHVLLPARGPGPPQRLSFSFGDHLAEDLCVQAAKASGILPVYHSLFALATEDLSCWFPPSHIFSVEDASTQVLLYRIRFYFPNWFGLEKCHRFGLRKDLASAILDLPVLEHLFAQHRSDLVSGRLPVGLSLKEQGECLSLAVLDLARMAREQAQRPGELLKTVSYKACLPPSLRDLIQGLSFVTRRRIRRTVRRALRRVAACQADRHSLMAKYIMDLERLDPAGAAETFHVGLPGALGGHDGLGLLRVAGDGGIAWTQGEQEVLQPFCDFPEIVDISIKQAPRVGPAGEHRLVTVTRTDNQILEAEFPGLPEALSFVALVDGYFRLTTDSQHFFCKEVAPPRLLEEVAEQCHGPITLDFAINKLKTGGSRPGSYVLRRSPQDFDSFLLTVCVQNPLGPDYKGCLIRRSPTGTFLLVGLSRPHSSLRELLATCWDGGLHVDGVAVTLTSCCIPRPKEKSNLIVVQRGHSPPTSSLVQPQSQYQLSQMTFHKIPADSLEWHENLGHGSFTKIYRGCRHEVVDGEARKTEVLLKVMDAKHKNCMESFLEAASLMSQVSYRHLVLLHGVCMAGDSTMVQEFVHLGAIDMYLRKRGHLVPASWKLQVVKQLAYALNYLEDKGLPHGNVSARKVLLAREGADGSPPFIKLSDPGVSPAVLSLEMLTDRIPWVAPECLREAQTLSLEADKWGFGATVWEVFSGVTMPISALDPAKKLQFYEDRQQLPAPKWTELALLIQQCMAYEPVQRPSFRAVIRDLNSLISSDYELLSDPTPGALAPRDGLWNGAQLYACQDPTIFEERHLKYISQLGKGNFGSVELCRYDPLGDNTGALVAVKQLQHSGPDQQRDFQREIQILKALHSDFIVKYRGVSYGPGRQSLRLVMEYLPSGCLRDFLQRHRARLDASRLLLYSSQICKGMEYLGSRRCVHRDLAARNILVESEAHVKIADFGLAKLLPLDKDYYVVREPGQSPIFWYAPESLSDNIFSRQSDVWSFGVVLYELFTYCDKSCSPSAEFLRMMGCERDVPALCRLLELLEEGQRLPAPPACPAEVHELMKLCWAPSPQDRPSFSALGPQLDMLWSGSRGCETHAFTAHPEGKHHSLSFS
# [15] = target: T3, Tyrosine-protein kinase JAK3 (Homo sapiens); details: at 10 µM
# [16] = target: Mitogen-activated protein kinase 8 (Homo sapiens) (UniProt P45983); details: at 1 µM
# [17] = target: Mitogen-activated protein kinase 8 (Homo sapiens) (UniProt P45983); details: at 10 µM
# [18] = target: Mitogen-activated protein kinase 9 (Homo sapiens) (UniProt P45984); details: at 1 µM
# [19] = target: Mitogen-activated protein kinase 9 (Homo sapiens) (UniProt P45984); details: at 10 µM
# [20] = target: Mitogen-activated protein kinase 10 (Homo sapiens) (UniProt P53779); details: at 1 µM
# Mitogen-activated protein kinase 10 (Homo sapiens), sequence (P53779 whole entry): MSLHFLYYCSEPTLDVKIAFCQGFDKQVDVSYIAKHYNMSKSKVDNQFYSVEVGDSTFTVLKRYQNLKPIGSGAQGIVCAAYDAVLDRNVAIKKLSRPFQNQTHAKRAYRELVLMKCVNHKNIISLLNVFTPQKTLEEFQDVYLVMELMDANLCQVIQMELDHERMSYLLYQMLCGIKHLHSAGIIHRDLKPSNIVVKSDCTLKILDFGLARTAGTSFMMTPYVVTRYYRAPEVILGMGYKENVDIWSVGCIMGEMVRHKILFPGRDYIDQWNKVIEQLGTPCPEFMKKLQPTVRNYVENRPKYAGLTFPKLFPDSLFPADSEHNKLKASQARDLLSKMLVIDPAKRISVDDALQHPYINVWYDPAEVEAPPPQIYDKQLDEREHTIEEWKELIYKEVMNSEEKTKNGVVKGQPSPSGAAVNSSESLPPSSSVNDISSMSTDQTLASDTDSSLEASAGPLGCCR
# Insulin receptor (Homo sapiens), sequence (P06213 28-758 limits assumed): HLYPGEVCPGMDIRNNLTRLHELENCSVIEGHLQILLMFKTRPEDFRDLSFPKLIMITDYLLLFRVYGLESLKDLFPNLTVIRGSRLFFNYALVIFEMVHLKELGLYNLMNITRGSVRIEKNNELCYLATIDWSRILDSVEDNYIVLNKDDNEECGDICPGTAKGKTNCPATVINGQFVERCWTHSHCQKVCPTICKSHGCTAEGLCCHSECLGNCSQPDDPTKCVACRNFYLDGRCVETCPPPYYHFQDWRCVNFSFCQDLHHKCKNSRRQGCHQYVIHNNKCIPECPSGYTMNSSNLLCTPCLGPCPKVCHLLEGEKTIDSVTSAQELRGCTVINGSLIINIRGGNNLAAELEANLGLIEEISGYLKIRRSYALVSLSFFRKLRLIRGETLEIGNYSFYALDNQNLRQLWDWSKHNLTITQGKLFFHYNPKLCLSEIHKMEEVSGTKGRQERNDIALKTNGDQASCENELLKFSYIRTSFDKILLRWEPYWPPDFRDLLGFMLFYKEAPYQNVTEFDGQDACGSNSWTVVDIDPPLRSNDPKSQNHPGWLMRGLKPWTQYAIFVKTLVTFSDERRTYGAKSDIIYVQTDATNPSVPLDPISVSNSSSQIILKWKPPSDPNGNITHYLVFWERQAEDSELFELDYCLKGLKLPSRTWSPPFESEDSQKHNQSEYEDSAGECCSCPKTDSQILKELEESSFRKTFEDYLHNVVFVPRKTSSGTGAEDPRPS
# Insulin receptor (Homo sapiens), sequence (P06213 763-1382 limits assumed): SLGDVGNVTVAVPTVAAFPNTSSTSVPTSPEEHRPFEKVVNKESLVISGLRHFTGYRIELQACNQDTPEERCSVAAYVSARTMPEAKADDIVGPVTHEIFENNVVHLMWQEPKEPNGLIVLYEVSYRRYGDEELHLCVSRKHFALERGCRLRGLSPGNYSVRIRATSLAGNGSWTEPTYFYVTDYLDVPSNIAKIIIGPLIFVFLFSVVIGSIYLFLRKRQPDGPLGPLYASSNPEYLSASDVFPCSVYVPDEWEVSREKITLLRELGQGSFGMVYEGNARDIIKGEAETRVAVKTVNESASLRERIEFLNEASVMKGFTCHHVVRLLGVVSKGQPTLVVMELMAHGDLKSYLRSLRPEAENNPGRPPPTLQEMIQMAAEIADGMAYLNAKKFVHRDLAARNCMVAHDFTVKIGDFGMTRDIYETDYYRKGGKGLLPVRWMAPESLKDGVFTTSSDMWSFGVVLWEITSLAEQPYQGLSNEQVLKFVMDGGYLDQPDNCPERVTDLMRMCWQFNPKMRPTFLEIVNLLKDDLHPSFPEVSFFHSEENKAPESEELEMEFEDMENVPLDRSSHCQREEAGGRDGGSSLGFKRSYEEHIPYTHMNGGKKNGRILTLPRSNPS
# Interleukin-1 receptor-associated kinase 1 (Homo sapiens), sequence (P51617 whole entry, looked up): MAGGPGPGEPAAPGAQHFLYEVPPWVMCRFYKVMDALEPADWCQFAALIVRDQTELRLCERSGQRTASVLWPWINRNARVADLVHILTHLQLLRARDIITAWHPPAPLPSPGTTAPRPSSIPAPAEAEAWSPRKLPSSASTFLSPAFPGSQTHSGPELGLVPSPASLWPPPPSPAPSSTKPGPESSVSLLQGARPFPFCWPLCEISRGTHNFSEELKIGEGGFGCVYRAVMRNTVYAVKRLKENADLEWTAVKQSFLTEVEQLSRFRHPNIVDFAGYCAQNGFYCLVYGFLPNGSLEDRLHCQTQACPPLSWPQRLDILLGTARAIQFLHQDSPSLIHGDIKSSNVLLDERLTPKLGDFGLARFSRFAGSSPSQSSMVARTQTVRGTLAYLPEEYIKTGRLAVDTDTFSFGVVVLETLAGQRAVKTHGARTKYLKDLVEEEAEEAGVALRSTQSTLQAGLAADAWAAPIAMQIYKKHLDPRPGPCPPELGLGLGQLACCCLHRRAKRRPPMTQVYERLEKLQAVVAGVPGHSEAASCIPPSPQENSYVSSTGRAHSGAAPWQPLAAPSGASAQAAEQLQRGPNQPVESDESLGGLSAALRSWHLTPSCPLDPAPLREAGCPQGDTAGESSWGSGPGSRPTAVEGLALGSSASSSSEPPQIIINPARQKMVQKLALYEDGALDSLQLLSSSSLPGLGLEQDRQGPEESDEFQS
# Insulin receptor-related protein (Homo sapiens), sequence (P14616 27-742 limits assumed): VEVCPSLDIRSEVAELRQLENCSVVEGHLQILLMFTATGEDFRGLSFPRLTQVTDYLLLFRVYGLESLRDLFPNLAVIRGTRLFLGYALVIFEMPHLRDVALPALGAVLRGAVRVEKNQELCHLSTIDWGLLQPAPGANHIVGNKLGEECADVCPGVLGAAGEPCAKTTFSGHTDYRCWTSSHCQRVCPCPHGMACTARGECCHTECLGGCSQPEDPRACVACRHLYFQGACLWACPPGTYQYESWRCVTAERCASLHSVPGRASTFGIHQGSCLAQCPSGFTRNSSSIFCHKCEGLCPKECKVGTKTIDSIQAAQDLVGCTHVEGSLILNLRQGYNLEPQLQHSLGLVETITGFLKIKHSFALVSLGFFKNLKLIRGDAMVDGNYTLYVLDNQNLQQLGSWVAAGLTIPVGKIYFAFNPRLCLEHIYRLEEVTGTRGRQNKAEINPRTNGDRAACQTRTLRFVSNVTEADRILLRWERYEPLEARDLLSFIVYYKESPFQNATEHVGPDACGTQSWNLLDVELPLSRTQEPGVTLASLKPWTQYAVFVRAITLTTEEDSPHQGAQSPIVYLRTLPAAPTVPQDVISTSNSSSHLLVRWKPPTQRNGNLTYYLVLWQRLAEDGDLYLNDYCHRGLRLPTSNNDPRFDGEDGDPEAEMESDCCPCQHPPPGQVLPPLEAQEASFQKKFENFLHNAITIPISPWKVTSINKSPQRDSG
# Insulin receptor-related protein (Homo sapiens), sequence (P14616 747-1297 limits assumed): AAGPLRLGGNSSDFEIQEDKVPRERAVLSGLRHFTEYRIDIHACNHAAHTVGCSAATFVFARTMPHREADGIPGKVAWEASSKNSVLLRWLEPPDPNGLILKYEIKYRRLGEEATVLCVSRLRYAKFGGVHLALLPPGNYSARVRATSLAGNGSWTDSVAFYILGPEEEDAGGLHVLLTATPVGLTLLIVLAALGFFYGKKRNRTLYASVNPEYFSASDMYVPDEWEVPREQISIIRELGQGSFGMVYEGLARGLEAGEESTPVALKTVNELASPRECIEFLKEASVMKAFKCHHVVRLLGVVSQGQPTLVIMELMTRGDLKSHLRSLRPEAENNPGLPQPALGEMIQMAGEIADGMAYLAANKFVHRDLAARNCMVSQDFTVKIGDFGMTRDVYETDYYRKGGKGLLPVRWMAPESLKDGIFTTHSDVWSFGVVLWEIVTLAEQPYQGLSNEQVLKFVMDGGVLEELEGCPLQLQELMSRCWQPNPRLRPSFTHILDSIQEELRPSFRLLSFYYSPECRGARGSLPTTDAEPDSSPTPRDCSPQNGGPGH
# Mitogen-activated protein kinase 9 (Homo sapiens), sequence (P45984 whole entry, looked up): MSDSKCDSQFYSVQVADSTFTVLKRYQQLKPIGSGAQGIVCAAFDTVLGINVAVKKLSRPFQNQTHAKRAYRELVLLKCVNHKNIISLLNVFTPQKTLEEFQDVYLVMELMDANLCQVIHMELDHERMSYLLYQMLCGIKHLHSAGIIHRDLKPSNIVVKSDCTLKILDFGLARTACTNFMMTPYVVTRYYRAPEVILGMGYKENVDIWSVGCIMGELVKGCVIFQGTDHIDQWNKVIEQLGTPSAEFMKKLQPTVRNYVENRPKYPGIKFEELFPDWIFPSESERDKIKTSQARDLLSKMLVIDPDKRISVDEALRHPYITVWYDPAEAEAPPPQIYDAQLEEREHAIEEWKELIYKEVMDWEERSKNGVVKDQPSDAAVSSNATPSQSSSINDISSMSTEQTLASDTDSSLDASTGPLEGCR
# Mitogen-activated protein kinase 8 (Homo sapiens), sequence (P45983 whole entry): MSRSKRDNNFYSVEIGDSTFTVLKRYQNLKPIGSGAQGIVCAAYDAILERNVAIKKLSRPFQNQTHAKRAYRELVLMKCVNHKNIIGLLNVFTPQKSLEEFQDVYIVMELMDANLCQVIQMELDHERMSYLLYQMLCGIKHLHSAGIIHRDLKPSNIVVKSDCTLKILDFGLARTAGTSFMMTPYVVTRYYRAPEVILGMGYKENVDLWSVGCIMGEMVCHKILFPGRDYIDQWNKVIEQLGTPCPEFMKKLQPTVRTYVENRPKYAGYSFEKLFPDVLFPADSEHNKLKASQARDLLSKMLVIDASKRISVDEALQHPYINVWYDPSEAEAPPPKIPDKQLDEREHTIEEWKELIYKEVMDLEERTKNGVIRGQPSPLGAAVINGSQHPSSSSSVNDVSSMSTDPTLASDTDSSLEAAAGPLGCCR
Structure (SMILES),residual activity [1] [%],residual activity [2] [%],residual activity [3] [%],residual activity [4] [%],residual activity [5] [%],residual activity [6] [%],residual activity [7] [%],residual activity [8] [%],residual activity [9] [%],residual activity [10] [%],residual activity [11] [%],residual activity [12] [%],residual activity [13] [%],residual activity [14] [%],residual activity [15] [%],residual activity [16] [%],residual activity [17] [%],residual activity [18] [%],residual activity [19] [%],residual activity [20] [%]
O=Nc1c(-c2c(O)[nH]c3ccccc23)[nH]c2ccccc12,10,35,19,60,11,41,6,2,1,19,1,92,11,21,2,63,70,55,17,7
CCOc1cc2ncnc(Nc3cccc(Br)c3)c2cc1OCC,144,100,92,79,28,49,18,126,85,94,85,118,88,105,87,99,77,105,96,43
COc1ccc(C(=O)Nc2sc3c(c2C(N)=O)CCCC3)cc1OC,82,96,96,92,86,54,52,116,90,101,96,80,101,99,100,106,68,99,94,66
O=C1NC(=O)/C(=C/c2ccc3c(c2)OC(F)(F)O3)S1,103,104,98,102,80,111,106,139,99,103,108,101,97,94,63,106,106,106,102,81
COc1cc2ncnc(Nc3ccc(O)c(Br)c3)c2cc1OC,76,95,91,40,10,44,17,102,75,89,71,102,55,93,57,96,54,99,78,51
CC(C)n1cnc2c(NCc3ccccc3)nc(NCCCO)nc21,70,99,75,105,106,93,76,106,84,105,96,101,103,111,108,104,95,98,99,57
COc1ccc(OC)c2c(=S)c3ccccc3[nH]c12,103,101,89,101,102,86,68,106,103,98,97,88,102,97,97,99,95,88,106,80
Nc1cccc(-c2cc3c(Oc4cccc(O)c4)ncnc3[nH]2)c1,46,103,78,69,20,79,69,98,58,68,49,80,19,83,21,102,89,90,82,94
O=C(Nc1cccc(Nc2nccc(Nc3cccc(C(F)(F)F)c3)n2)c1)C1CC1,12,86,97,81,82,50,44,13,1,96,56,19,29,76,23,109,61,102,93,51
C[C@@H](N)[C@H]1CC[C@H](C(=O)Nc2ccncc2)CC1,109,104,97,100,98,101,95,103,101,106,104,95,100,107,122,98,110,111,105,83
CNc1cc2c(Nc3cccc(Br)c3)ncnc2cn1,48,96,103,95,75,96,61,135,71,104,87,70,56,96,78,100,97,98,92,97
CC[n+]1c(/C=C/N(C)c2ccccc2)n(-c2ccccc2)c2ccc(-c3nc4ccccc4s3)cc21,86,100,92,96,92,113,78,111,87,101,92,121,150,118,149,119,95,113,102,91
O=[N+]([O-])c1ccc(-c2nc(-c3ccc(F)cc3)c(-c3ccncc3)[nH]2)cc1,109,105,95,107,108,104,97,124,98,108,98,99,101,118,108,102,98,68,59,8
